This is a sample that favours compounds with a hit; in the whole collection about 19% have one here.
Shiga toxin inh: blocks Shiga toxin action in Vero cells. Vero cells, Shiga toxin protein synthesis inhibition reporter. inhibition, % at 38.7 µM. actives 9.2% (n = 290,000); in the data active = inhibition mostly above about 28%, no sharp cut-off; inactive = mostly below about 43%
Pf growth 96h: P. falciparum growth inhibition at 96 hour, primary screen for plastid delayed-death inhibitors; P. falciparum luciferase reporter growth, 96 h; Potency, µM (titrated, usually from 28.7 µM), usual class: inhibitors; actives 6.9% (n = 320,000)
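Two-generation exposure (96 h) targets delayed-death phenotype. Reporter parasites carrying integrated firefly luciferase, in red cells at 2% hematocrit and 0.05% parasitemia final, kept at 37 C, 5% CO2; luminescence loss indicates inhibition.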
CHX counter: counter-screen for Shiga toxin inhibitors: cycloheximide protein synthesis inhibition; cell reporter, cycloheximide protein synthesis inhibition counterscreen; max response, %; actives 12% (n = 300,000); AID 2314; in the data active = max response mostly above about 13%, no sharp cut-off; inactive = mostly below about 14%; note: read at 38.3 µM for the half of the compounds with a filed dose
AMA1-RON2 inh: AMA1-RON2 (P. falciparum) interaction inhibition | Potency, µM (titrated, usually from 58.2 µM), most hits filed as inhibitors | actives 0.2% (n = 360,000) | AlphaScreen AMA1-biotinylated RON2 peptide binding; note: nearly all actives have a fitted effect of over 45% in size
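AMA1 (3D7) with his tag at 25 nM final met compounds first, then biotinylated RON2 peptide at 25 nM; detection used donor plus acceptor beads, 10 µg/mL apiece, read by AlphaScreen after 30 min at room temperature.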
SARS PLpro yeast: SARS-CoV PLP inhibition in yeast | S. cerevisiae expressing SARS-CoV PLpro, growth rescue | Potency, µM (doses to about 32.9 µM), usual class: activators | actives 0.19% (n = 330,000); calls by dose curve; note: nearly all actives have a fitted effect of over 55% in size
Pf growth 48h: inhibits P. falciparum growth in the first generation, 48 h; P. falciparum luciferase growth in erythrocytes, 48 h; Potency, µM (highest dose often 28.7 µM), most hits filed as inhibitors; actives 5.9% (n = 310,000); AID 504832
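Luminescence readout; reporter = integrated firefly luciferase in P. falciparum. RBC culture at 2% hematocrit, 0.1% parasitemia final, 37 C/5% CO2; decreased signal taken as growth inhibition.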
Of the large screens only hits and unclear results are named; the others gave an inactive call. Unless noted, calls come from the whole dose curve; as a rule, active = well fitted curve in the direction sought with a large enough effect; inconclusive = small, poorly fitted or top-dose-only effect, or another doubt; inactive = no such curve, though single readings can be large; an effect the other way counts as inactive or inconclusive.

Cc1ccccc1CSc1nnnn1-c1ccc(C(N)=O)cc1	none (no result: Pf growth 48h)
c1ccc2c(c1)Nc1ccncc1S2	Pf growth 96h inconclusive, Pf growth 48h 15µM
CCCC(=O)N(C)c1nnc(-c2ccc(OC)cc2)s1	Pf growth 96h 10.4µM, CHX counter 13.3
O=C(O)c1nc(=O)[nH]c(=O)[nH]1	none (no result: Shiga toxin inh, CHX counter, AMA1-RON2 inh, SARS PLpro yeast)
COc1cccc(C(=O)NC(=S)Nc2ccc(N(C)C)cc2)c1	Shiga toxin inh 102, CHX counter 34, AMA1-RON2 inh inconclusive
COc1ccc(C)cc1NC(=O)NNC(=O)C1CCC(C(C)(C)C)CC1 (stereo not drawn)	Pf growth 48h inconclusive
Cc1ccc(Nc2nc(N)nc(-c3oc4ccccc4c3C)n2)cc1	Shiga toxin inh 46, CHX counter 23, Pf growth 48h inconclusive
CCOc1ccc(-c2c[n+]3c(n2-c2ccccc2)CCCCC3)cc1	Pf growth 96h 0.928µM, Pf growth 48h 1.17µM
O=C(C[n+]1cc(-c2ccccc2)n2c1CCCCC2)c1ccc(Br)cc1	Pf growth 48h 1.7µM
COc1ccc2c(C(=O)c3ccc(Cl)cc3)n(CCCC(N)=O)[n+]([O-])c2c1	Pf growth 96h inconclusive, Pf growth 48h 9.3µM (no result: Shiga toxin inh, CHX counter)
CC(=O)Nc1ccc(-c2ccnc3c2CC(C(=O)Nc2cccnc2)O3)cc1 (stereo not drawn)	none (no result: Shiga toxin inh, Pf growth 96h, CHX counter, SARS PLpro yeast, Pf growth 48h)
C(=C\c1ccccc1)/C=N/N1CCN(Cc2ccccc2)CC1	Shiga toxin inh 43.3, CHX counter 27.0, AMA1-RON2 inh inconclusive
COc1ccc(-c2nnc(CSc3nc4ccccc4c(=O)n3CC3CCCO3)o2)cc1OC (stereo not drawn)	Pf growth 96h inconclusive
O=C(CSc1nnnn1C1CCCC1)NCCc1ccccc1	Shiga toxin inh 49, CHX counter 23
Cc1cc(C(=O)NNc2c(Cl)cccc2Cl)no1	none
CC(C(=O)c1c[nH]c2ccccc12)N1CCN(C(=O)c2ccco2)CC1 (stereo not drawn)	Pf growth 96h 2.08µM, Pf growth 48h 1.85µM
N#CCC(=O)Nc1ccc(C(=O)OCC(=O)c2ccc3c(c2)NC(=O)CO3)cc1	Pf growth 96h inconclusive, Pf growth 48h 13µM (no result: Shiga toxin inh, CHX counter)
C(=C\c1ccccc1)/C=N/N1CCN(c2ccccn2)CC1	Shiga toxin inh 48.2, CHX counter 39.4
CCCC(=O)C1C(=O)CC(C)(C)C(c2cc(C)no2)C1=O (stereo not drawn)	Pf growth 96h 0.12µM, SARS PLpro yeast inconclusive
O=C(NC(=S)Nc1ccc(N2CCOCC2)cc1)c1cccc(Cl)c1	none
COc1cccc(C(=O)NC(=S)Nc2ccc(N3CCCC3)cc2)c1	AMA1-RON2 inh 25µM, Pf growth 48h inconclusive
O=c1c2ccccc2nc(/C=C/c2ccccc2O)n1-c1ccccc1O	Pf growth 96h inconclusive, Pf growth 48h inconclusive (no result: AMA1-RON2 inh)
Cc1cc(/C(N)=N/OC(=O)c2ccccc2Cl)no1	Shiga toxin inh 38, CHX counter 21
COc1ccc(C(=O)Nc2ccc(N3CCCC3)cc2)cc1	Pf growth 96h 4.1µM (no result: Pf growth 48h)
COc1ccc(OC)c(N2Cc3ccccc3C2=N)c1	Pf growth 96h 5.86µM
CSc1nc(N)n2nc(-c3ccccc3)cc2n1	Shiga toxin inh 70, CHX counter 37
O=[N+]([O-])c1nccn1CC(O)CO (stereo not drawn)	none (no result: Shiga toxin inh, Pf growth 96h, CHX counter, SARS PLpro yeast, Pf growth 48h)
Cc1cc(OC(C)C(=O)NCC(O)c2ccccc2)c2c(C)cc(=O)oc2c1 (stereo not drawn)	Pf growth 96h inconclusive, Pf growth 48h inconclusive
Clc1ccc(/C=N/Nc2ccccn2)cc1	Shiga toxin inh 108, CHX counter 53
CCN1CCN(C(=O)c2cc(COc3c(C)cccc3C)on2)CC1	Pf growth 96h inconclusive, CHX counter 18.8
Cc1cccc(N2CCN(S(=O)(=O)c3ccc4c(c3)CCCN4C(=O)C3CCC3)CC2C)c1 (stereo not drawn)	Pf growth 48h inconclusive
Cc1cccc(NC(=O)c2cc(-c3ccc(C)c(C)c3O)n[nH]2)c1	Shiga toxin inh 92.2, CHX counter 48.8
COc1ccc(/C(C)=N/NC(=O)CNC(=O)c2cccnc2)cc1	Pf growth 96h inconclusive (no result: Pf growth 48h)
CC1CC(C)CN(CCCNC(=O)C2CCC(=O)N2C2CCCC2)C1 (stereo not drawn)	Pf growth 96h 10µM

Screening results deposited in PubChem BioAssay by National Center for Advancing Translational Sciences (NCATS).
